In this assay the target is E3 ubiquitin-protein ligase XIAP (Homo sapiens) (UniProt P98170). Kind of assay: XIAP binders, primary screen, biophysical, small-molecule microarray, fluorescence 635 nm (AID 1181).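 Note: score merges 667 nm emission and signal to noise over triplicate slides.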 The following applies: small-molecule microarray binding, higher = more signal.
Sequence of E3 ubiquitin-protein ligase XIAP (Homo sapiens) (P98170 whole entry, looked up): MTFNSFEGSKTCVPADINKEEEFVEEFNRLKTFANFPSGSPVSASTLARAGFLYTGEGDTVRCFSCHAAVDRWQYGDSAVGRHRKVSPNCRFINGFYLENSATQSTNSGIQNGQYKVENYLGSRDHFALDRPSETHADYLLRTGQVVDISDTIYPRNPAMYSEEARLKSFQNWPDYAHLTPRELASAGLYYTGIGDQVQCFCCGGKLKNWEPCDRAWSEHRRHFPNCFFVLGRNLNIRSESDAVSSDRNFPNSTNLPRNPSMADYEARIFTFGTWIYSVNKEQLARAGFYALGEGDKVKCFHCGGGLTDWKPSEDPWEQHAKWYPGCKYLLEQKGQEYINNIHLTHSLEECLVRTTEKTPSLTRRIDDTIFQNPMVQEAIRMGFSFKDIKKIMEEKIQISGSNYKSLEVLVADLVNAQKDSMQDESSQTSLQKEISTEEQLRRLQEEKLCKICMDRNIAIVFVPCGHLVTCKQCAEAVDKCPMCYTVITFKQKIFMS
`CC=CC1=C(CO)[C@H](O)[C@H]2O[C@H]2[C@H]1O` returned a composite z-score of 0.0774. For `COCCNC(=O)OCC1CCCC2(CC(OC(=O)NCCc3ccc(F)cc3)CC(CCC(=O)N[C@@H](C)C(=O)OC)O2)O1` (stereo not given in full) the value was -0.216. Then `CC(C)[C@H](NC(=O)OC(C)(C)C)[C@@H](O)CC(=O)OC(C)(C)C`, with -0.102; and `CCc1cc2c(nc1CC)CCN(CCC(C)=NOC[C@@H](O)COCc1ccco1)C2`, with 0.183. The compound `CCOC(=O)[C@H](Cc1ccccc1)NC(=O)CCC1CC(OC(=O)NCc2ccc3c(c2)OCO3)CC2(CCCC(COC(=O)NCc3ccccc3)O2)O1` (stereo not given in full) showed a composite z-score of -0.0089. Then `C=CCOC(=O)[C@H]1[C@@H]2C(=O)O[C@@H](c3ccccc3)[C@@H](c3ccccc3)N2[C@@H](c2ccc(OCCOC(=O)[C@H]3C[C@H]4C(=O)N[C@@H](Cc5ccccc5)C(=O)N4[C@H]3c3ccc(O)cc3)cc2)[C@]12C(=O)Nc1ccccc12`, with 0.0015. Then `C=CC[C@@H]1C=C[C@H](ON=C2c3cc(OC)ccc3O[C@H](c3cccc(OC)c3)[C@H]2O)[C@@H](CO)O1`, with -0.0834; and `CC(C)(C)N1C(=O)[C@H]2[C@H]3[C@H](O)[C@H](O)CC(=NO[C@@H]4O[C@H](CO)[C@@H](O)[C@H](O)[C@H]4O)[C@@H]3CC[C@H]2C1=O`, with 0.144; and `CC(C)=NOCc1cccc(-c2cc(-c3ccccc3)no2)c1`, with -0.288. Then `C[C@H]1CC[C@@H](C(=O)O)N[C@@H]1c1ccc(C#CCN(C)C)cc1`, with 0.256; and `CO[C@H]1COC(=O)[C@H](C)NC(=O)[C@@H](C)COC(=O)CC=C[C@@H]1C`, with 0.0593. `COC(=O)CC=C[C@H](C)[C@H](CO)NS(=O)(=O)c1ccc(C)cc1`: the composite z-score was -0.123. Then `Cc1cc2c(nc1C)CCCN2CC(C)ON=C1[C@H]2CCn3c(=O)n(-c4ccccc4)c(=O)n3[C@H]2[C@H](O)[C@@H]2O[C@H]12` (stereo not given in full), with 0.0483; and `CC(C)OC(=O)C=C1C[C@@H](c2ccc(C#N)cc2)O[C@@H](c2ccc(C#N)cc2)O1`, with -0.0994. Then `CO[C@H]1COC(=O)[C@H](C)COC(=O)CC=C[C@@H](C)[C@H](OC)COC(=O)CC=C[C@@H]1C`, with -0.0117; and `CC(CCN1CCc2nc(-c3ccccc3)c(-c3ccccc3)cc2C1)=NO[C@@H](C)c1cn([C@H](CO)Cc2ccccc2)nn1`, with -0.376; and `COc1ccc([Si](C)(C)[C@@H]2[C@@H](CC(=O)N3CCC[C@H]3CO)O[C@]3(C(=O)N(Cc4cccc(N5CCC5=O)c4)c4ccccc43)[C@H]2C)cc1`, with -0.152. For `COc1ccccc1CN1C(=O)c2ccccc2[C@@H](C(=O)NCC(F)(F)F)[C@@H]1c1ccc(CO)cc1` the value was -0.148; for `[N-]=[N+]=NCc1ccccc1[C@@H]1OC(c2ccc(OCCCO)cc2)=N[C@]1(Cc1ccccc1)C(=O)N1CCOCC1`, 0.113. For `CC(C)(C)OC(=O)CC[C@]1(C(=O)NCc2ccccc2)N=C(c2ccc(OCCCO)cc2)O[C@H]1c1ccccc1`, the composite z-score was -0.16. Then `CC1CC/C=C\[C@H]2OC34C=CCN(Cn5nnc6ccccc65)C(=O)[C@H]3N(CCO)C(=O)[C@@H]4C2C(=O)O1` (stereo not given in full), with 0.235. Then `CCOC(=O)CCN1C(=O)[C@H]2[C@H]3[C@H](O)C=CC(=O)[C@@H]3CC[C@H]2C1=O`, with 0.0356; and `O=C1C[C@@H](O)[C@@H](O)[C@@H]2[C@@H]3C(=O)N(Cc4ccc5c(c4)OCO5)C(=O)[C@@H]3CC[C@@H]12`, with 0.0908.

The compound `CCN1C(=O)[C@H]2[C@H]3[C@H](O)[C@H](O)CC(=NO[C@@H]4O[C@H](CO)[C@@H](O)[C@H](O)[C@H]4O)[C@@H]3CC[C@H]2C1=O` had a composite z-score of 0.0623.

`C#CCCCON=C1C[C@@H](O)[C@@H](O)[C@@H]2[C@@H]3C(=O)N(Cc4ccccc4)C(=O)[C@@H]3CC[C@H]12` yielded a composite z-score of -0.256. For `C[C@@H](c1ccccc1)N1C(=O)[C@H]2[C@H]3[C@H](O)[C@H](O)CC(=NNC(=O)OCc4ccccc4)[C@H]3CC[C@H]2C1=O` the value was -0.163; for `COC(=O)[C@H](C)NC(=O)CCC1CC(OC(=O)NCc2cccc3ccccc23)CC2(CCCC(COC(=O)NCCc3ccc(Cl)cc3)O2)O1` (stereo not given in full), -0.0718. For the compound `CCc1cc2c(nc1CC)CCN(CCC(C)=NOC(C)CN1CCCc3nc(C)c(C)cc31)C2` (stereo not given), the composite z-score amounted to 1.13. Then `COC(=O)[C@@]1(Cc2ccc(OC)cc2)[C@H]2c3cc(C(=O)N4CCCC4)n(Cc4cc(F)c(F)c(F)c4)c3C[C@H]2CN1C(=O)c1ccccc1`, with 0.25. Then `CN1C(=O)C2C=CC(C(O)c3ccc(Br)cc3)N(N(c3ccccc3)c3ccccc3)C2C1=O` (stereo not given), with -0.0255.

The values above are taken from PubChem BioAssay.
